Screening data deposited in PubChem BioAssay by several laboratories.
CYP2C9 act: increases human cytochrome P450 2C9 activity; recombinant CYP2C9, luciferin-H conversion, luminescence; active compounds read high; factor 1 = untreated enzyme, 0 = blocked; activation factor at 5 µM; 1.4% of 96,000 active;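 active = activation factor of 2 or more for CYP2C9 at a 5 µM dose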;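 also: 0 = sulfaphenazole-blocked wells and 1 = vehicle-only wells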
Target sequence (P11712 whole entry, looked up): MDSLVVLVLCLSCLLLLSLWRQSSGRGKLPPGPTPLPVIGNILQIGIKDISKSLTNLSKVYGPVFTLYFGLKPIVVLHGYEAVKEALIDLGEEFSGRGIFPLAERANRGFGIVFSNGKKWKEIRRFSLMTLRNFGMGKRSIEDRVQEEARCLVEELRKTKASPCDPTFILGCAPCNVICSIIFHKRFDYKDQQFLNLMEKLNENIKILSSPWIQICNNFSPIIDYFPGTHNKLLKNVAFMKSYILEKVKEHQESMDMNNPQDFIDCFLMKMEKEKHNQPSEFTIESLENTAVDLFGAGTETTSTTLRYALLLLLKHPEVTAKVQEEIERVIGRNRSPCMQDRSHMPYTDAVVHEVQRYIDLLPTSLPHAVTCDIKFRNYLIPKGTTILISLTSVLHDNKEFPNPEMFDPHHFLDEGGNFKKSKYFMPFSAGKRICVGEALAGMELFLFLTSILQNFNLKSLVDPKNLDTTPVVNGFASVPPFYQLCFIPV
CYP2C9 inhib: inhibitors of human CYP2C9 | 20% of 96,000 active | inhibition, % at 5 µM | AID 777 | P11712 | CYP2C9 Supersomes, luciferin-H conversion, luminescence;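 active = blocking of liver enzyme CYP2C9 beyond about 50% at 5 µM, limit read from the data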
cytoskel mod: alters cytoskeleton assembly in HUVEC cells; HUVEC TNFa F-actin phalloidin imaging, high content; inhibition, % at 2 µM; 0.18% of 91,000 active;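 active = inhibition above the batch mean plus 3 SD and confirmed as a hit by visual image inspection, cut at about 30% in these data, passing the limit was not always enough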
CYP2C19 inh: blocks human cytochrome P450 2C19 | inhibition, % at 5 µM | P33261 | CYP2C19 Supersomes, luciferin-H EGE luminescence, 30 min | 21% of 96,000 active;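 active = CYP2C19 inhibition above a set limit at 5 µM in the primary screen, cut at about 50% in these data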;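 also: plate controls were negative control wells for no effect and 2.5 mM tranylcypromine positive control for full effect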
E-sel TNF inh: blocks E-selectin expression induced by TNF alpha. HUVEC TNFa-induced E-selectin immunofluorescence, high content. inhibition, % at 2 µM. 0.71% of 120,000 active;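 active = inhibition above the batch mean plus 3 SD, and confirmed as a hit on visual image review, cut at about 43% in these data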;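 also: 0% = TNF-stimulated DMSO wells and 100% = unstimulated control wells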
CYP2C19 activ: increases human CYP2C19 enzyme activity; 96,000 tested, under 10 active; activation factor at 5 µM; P33261; recombinant CYP2C19, luciferin-H EGE luminescence; active compounds read high; 0 = fully inhibited enzyme, 1 = untreated enzyme;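 active = activation factor of at least 2 at 5 µM in the primary screen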;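 also: 0 = wells with 2.5 mM tranylcypromine and 1 = vehicle-only wells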
* = called active by the depositor; / = no result given. Hits are enriched below; roughly 22% of the tested compounds scored in any of these assays.

SMILES	CYP2C9 act	CYP2C9 inhib	cytoskel mod	CYP2C19 inh	E-sel TNF inh	CYP2C19 activ
Cc1nn(-c2ccccc2)c(Cl)c1C(=O)Nc1nnc(C2CCCCC2)s1	0.8	17	8	11	3	0.9
COCCN(C(=O)CCC(=O)Nc1ccccn1)C(C(=O)NC1CCCC1)c1ccc(OC)cc1 (stereo not drawn)	/	/	29	/	100*	/
COc1ccc(C(=O)NCc2ccccc2OC)c(OC)c1	2.6*	-164	1	56*	25	0.4
Cc1cc(C)c(C)c(OCC(=O)NCc2nc(-c3ccccc3)no2)c1	1.1	-12	-28	-4	-17	1
Cc1ccccc1NC(=O)c1c([N+](=O)[O-])c(C(C)(C)C)nn1C	/	/	/	/	-2	/
CC(C)CCn1nnnc1C(C(C)C)N1CCC(C(N)=O)CC1 (stereo not drawn)	/	/	12	/	10	/
O=S(=O)(Nc1nc2ccccc2nc1NCCN1CCOCC1)c1cccc(Cl)c1	0	98*	16	0	17	1
COc1ccc(CCNC(=O)CN2CCCc3ccccc32)cc1OC	0.4	59*	-18	74*	/	0.3
CCCCCn1c(C(Cc2ccccc2)NC(C)=O)nc2ccccc21 (stereo not drawn)	0.8	23	-20	74*	/	0.3
CCN1CCN(C(=O)CSc2cc(=O)n(CC)c3ccccc23)CC1	1.9	-87	8	0	1	1
CCOC(=O)CSc1nnc([C@H](CC(C)C)NC(=O)OC(C)(C)C)o1	/	/	-7	/	-9	/
O=C(Cn1nc(C(=O)O)c2ccccc2c1=O)NCc1ccco1	/	/	/	/	-20	/
COc1ccc2c(c1)CCC1=C2NC(=S)NC1c1ccc(N(C)C)cc1 (stereo not drawn)	/	/	/	/	-14	/
Cn1cccc1Cc1nnc(SCC(N)=O)n1-c1ccc(F)cc1	1	-2	-10	-14	/	1.1
CCc1ccc2[nH]c(=O)c(CN(CCO)C(=O)NCc3ccccc3)cc2c1	1.1	-13	/	25	/	0.7
COc1ncnc2c1oc1nc(CC(C)C)c3c(c12)CC(C)(C)OC3	1.2	-22	-14	5	-56	1
O=C(NCc1ccco1)C(c1ccncc1)N(CCC1=CCCCC1)C(=O)Cn1nnc2ccccc21 (stereo not drawn)	0.4	62*	16	51*	12	0.5
O=C(Oc1ccc(Br)cc1C(=S)N1CCCC1)c1ccccc1Cl	0.6	35	-1	57*	-15	0.4
O=C(Nc1nnc(C2CCCC2)s1)C1CCC1	0.4	56*	-8	33	24	0.7
C=CCN(CC=C)C(=O)c1cc(Cl)ccc1[N+](=O)[O-]	/	/	/	/	-6	/
CCc1ccc(N2CC(C(=O)Nc3ccc(C)c(S(=O)(=O)N4CCOCC4)c3)CC2=O)cc1 (stereo not drawn)	0	100*	-4	90*	20	0.1
C/C(=N\N=C(/N)SC1CC(=O)N(c2ccc(Cl)cc2)C1=O)c1cccs1 (stereo not drawn)	1.3	-29	10	14	/	0.9
Cn1c(CNC(=O)Nc2ccccc2Cl)nnc1SCc1ccccc1	0.7	32	-68	64*	-2	0.4
COc1cccc(Cn2c(-c3cccs3)noc2=O)c1	0.7	30	-7	82*	-2	0.2
O=C(Nn1c(=S)[nH]c2ccccc2c1=O)c1ccncc1	0.8	18	-7	85*	/	0.1
SMILES	CYP2C9 act	CYP2C9 inhib	cytoskel mod	CYP2C19 inh	E-sel TNF inh	CYP2C19 activ
COc1ccc(NC(=O)CNS(=O)(=O)c2cccs2)cc1	0.6	40	/	53*	/	0.5
COc1cc(OC)cc(C(=O)NCC(=O)OCC(=O)/C=C2/N(C)c3ccccc3C2(C)C)c1	/	/	/	/	24	/
O=C(Nc1ccc(-c2cn3ccsc3n2)cc1)C1CC1	1.4	-43	5	-3	-10	1
CSCC[C@H](NC(=O)C1CCN(S(=O)(=O)c2ccc(C)cc2)CC1)C(=O)NCc1ccco1	1	-1	0	-6	-1	1.1
O=C1CC(NCCN2CCOCC2)C(=O)N1Cc1ccc(N2CCCC2=O)cc1 (stereo not drawn)	1	2	-37	5	/	1
CC(C)Oc1cccc(C(=O)NC(=S)N2CCN(c3ccc(C(F)(F)F)cc3[N+](=O)[O-])CC2)c1	0.4	62*	-44	32	21	0.7
CC(C)(CO)NCC(O)Cn1cc(C=O)c2ccccc21 (stereo not drawn)	/	/	/	/	90*	/
CC1CC(C)CN(S(=O)(=O)c2ccc(F)c(C(=O)Nc3ccc(Cl)cc3F)c2)C1 (stereo not drawn)	0.9	7	6	1	4	1
CCOc1ccccc1-n1c(SCC(=O)Nc2ccc(CC)cc2)nc2n[nH]c(C)c2c1=N	0.9	14	-20	23	-24	0.8
CC(=O)CC1(O)C(=O)N(Cc2ccccc2)c2ccccc21 (stereo not drawn)	0.9	13	27	36	-9	0.6
COc1ccc(OC)c(CCNC(=O)CS(=O)(=O)Cc2nc(-c3ccccc3C)oc2C)c1	0.5	50	-26	66*	-1	0.3
